The record followed here is PubChem BioAssay AID2599 (Sanford-Burnham Center for Chemical Genomics, 2010).

Hit rate of the full screen: of about 330,000 compounds, about 5,800 (1.8%) were called active.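 Rule for the calls: active = inhibition above about 50% at the single tested dose (limit read from the data); inactive = the rest.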 What follows is part of a selection rich in actives, with near analogues and random picks from the rest.

In the test the target is Sentrin-specific protease 6 (Homo sapiens) (UniProt Q9GZR1). In words: inhibition of human SENP6 catalytic domain – biochemical, luminescence, uHTS, primary screen (AID 2599).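 Note: plate controls were DMSO wells with enzyme for no effect and DMSO wells lacking enzyme for full effect.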 To be noted: Recombinant SENP6 catalytic domain, aminoluciferin luminescence; at 10 µM; hits give high values.
Sequence of Sentrin-specific protease 6 (Homo sapiens) (Q9GZR1 628-1112 limits assumed): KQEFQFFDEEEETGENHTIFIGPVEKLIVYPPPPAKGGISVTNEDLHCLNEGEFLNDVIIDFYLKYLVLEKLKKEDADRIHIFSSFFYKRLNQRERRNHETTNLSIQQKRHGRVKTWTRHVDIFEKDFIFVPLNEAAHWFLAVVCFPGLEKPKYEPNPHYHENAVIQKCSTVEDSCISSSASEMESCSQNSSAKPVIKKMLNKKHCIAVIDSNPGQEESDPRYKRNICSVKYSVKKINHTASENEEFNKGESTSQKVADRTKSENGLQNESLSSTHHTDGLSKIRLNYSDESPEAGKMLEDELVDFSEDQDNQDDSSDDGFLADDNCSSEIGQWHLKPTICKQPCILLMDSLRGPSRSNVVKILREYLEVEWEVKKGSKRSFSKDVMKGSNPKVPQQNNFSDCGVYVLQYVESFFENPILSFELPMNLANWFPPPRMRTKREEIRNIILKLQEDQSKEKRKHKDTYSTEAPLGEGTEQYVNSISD
For the compound `CSCC[C@H](NC(=O)N1CCn2c1nc1ccccc12)C(=O)NC1CCCCC1`, the inhibition was -2.54% (inactive). As to `Cc1c(C(=O)Nc2ccccn2)oc2ccc(Br)cc12`, the inhibition was 56.3% (active).

Turning to `Cc1nc(NC(=O)c2cccc(Cl)c2)sc1-c1csc(Nc2cccc(Cl)c2)n1`, the inhibition was 20% (inactive). The same measure for `Cc1ccnc(N2C(=O)c3ccc([N+](=O)[O-])cc3C2=O)c1`: -9.97% (inactive); for `O=C(CCC(=O)c1cccs1)Nc1nc2ccccc2s1`: -6.28% (inactive); for `Cc1cccc(N)c1SC1CCCCC1O` (stereo not drawn): 14.9% (inactive). `COc1cc(/C=C/C(=O)OCC(=O)NC(=O)NCc2ccccc2)ccc1OCC#N`: the inhibition is -0.36% (inactive). On to `CCOc1cc(/C=C2\SC(N3CCCC(C)C3)=NC2=O)ccc1O` (stereo not drawn), for which the inhibition was 11.9% (inactive). In the case of `Cc1sc(NC(=O)c2ccc3ncsc3c2)c(C(N)=O)c1C`, the inhibition was 71.4% (active). As to `O=C(CCNC(=O)c1ccccc1)Nc1nc2ccccc2s1`, the inhibition is -6.27% (inactive). With `COc1cc(/C=C(\C#N)c2nc3c(s2)CC(C)CC3)ccc1O` (stereo not drawn), the inhibition was 8.39% (inactive). Turning to `COc1ccccc1N1CCN(S(=O)(=O)CCNC(=O)c2ccc(OC(C)C)cc2)CC1`, the inhibition is -8.31% (inactive). The same measure for `O=C(O)C1OC(C(=O)O)C2C1C(F)(F)C2(F)F` (stereo not drawn): -10.3% (inactive); for `Cc1cc(C(=O)N/N=C/c2ccc(N3CCOCC3)cc2)c(C)o1`: 84.3% (active). For `Cc1noc(C)c1CSc1nc2cc(S(=O)(=O)N3CCOCC3)ccc2o1`, the inhibition was 3.51% (inactive).

Take `COC(=O)c1ccc(Oc2nc(NC(C)C)nc(SC)n2)cc1`: the inhibition is -13.9% (inactive). The same measure for `O=C(Nc1nnc(SCc2ccccc2)s1)c1ccco1`: 63% (active); for `C/C(=N\Nc1ncc(Cl)cc1Cl)c1cccs1`: 6.67% (inactive). `Cc1ccc(SCC(=O)Nc2ncc(C)s2)cc1`: the inhibition was -5.14% (inactive). Regarding `COc1ccc2oc(-c3cccc(NC(=O)CSc4ccc(Cl)cc4)c3)nc2c1`, the inhibition is -0.568% (inactive). As to `CCCc1cc(C(=O)Nc2ccc(C(=O)OC)cc2)cs1`, the inhibition is -4.63% (inactive).

For `Cc1c(C(C)CCCO)oc(=O)c2c1Oc1c(C)c(C(C)C[C@@H](C)O)oc(=O)c1C2` (stereo partly drawn), the inhibition was 13.7% (inactive). As for `Cc1ccc(O)c(CCc2ccccc2)n1`, the inhibition is 8.36% (inactive). In the case of `Cc1ccc(CN2CC(C(=O)NNC(=O)Cn3ccc(C(F)(F)F)n3)CC2=O)cc1` (stereo not drawn), the inhibition was -0.795% (inactive). For the compound `CC(=O)Nc1ccc(NC(=O)C(NS(=O)(=O)c2ccc3c(c2)OCCO3)C(C)C)cc1` (stereo not drawn), the inhibition is 16.7% (inactive). As for `COc1ccc(-c2csc(Cc3nc(O)cs3)n2)cc1`, the inhibition is 25.6% (inactive). The same measure for `COc1ccc(C(C)NC(=S)NC2CCCCC2)cc1OC` (stereo not drawn): -13.2% (inactive); for `CCOC(=O)c1ccc(Nc2cc3ccccc3c(=O)[nH]2)cc1`: 85.9% (active). For the compound `O=[N+]([O-])c1c(NCCO)cc(Sc2nc3ccccc3s2)c2nonc12`, the inhibition was 79.3% (active). For `S=c1[nH]nc(-c2cc(-c3ccccc3)n[nH]2)n1/N=C/c1c2ccccc2cc2ccccc12` the value was -3.75% (inactive); for `Cc1cccc(NC(=O)c2cccnc2Cl)n1`, 24.9% (inactive); for `Cc1ccc2nc(/C(C#N)=C\c3ccc(OC(=O)c4cccs4)cc3)[nH]c2c1`, -7.94% (inactive). For `Cc1cccc(OCCC(=O)Nc2ccccc2C(N)=O)c1`, the inhibition is -32.4% (inactive). For `CCc1nn(CCCN2CCN(c3cccc(Cl)c3)CC2)c(=O)n1CCOc1ccccc1`, the inhibition is -12% (inactive). The same measure for `CN(C(=O)c1c(Cl)cnn1C)C12CC3CC(CC(C3)C1)C2`: 5.39% (inactive); for `Cc1ccccc1NC(=O)C1CCN(C(=O)NC2CCCCC2)CC1`: -18.9% (inactive); for `CCOC(=O)Cc1ncccc1C(=O)Nc1ccc(OC)cc1`: 10.7% (inactive).

Turning to `CC1CN(C(=S)Nc2cccc(F)c2)CC(C)O1` (stereo not drawn), the inhibition is 15.9% (inactive). Regarding `Cc1cnc(CN(C)C(=O)C2CCC(=O)N(CCc3cccc(F)c3)C2)[nH]1` (stereo not drawn), the inhibition was 13.7% (inactive). Consider `COc1ccc(/C=N/NC(=O)c2ccncc2)cc1CN1CCCc2ccccc21`, for which the inhibition is -2.09% (inactive). As to `COC(=O)c1ccccc1NC(=O)C1CCN(S(=O)(=O)c2cc(OC)ccc2OC)CC1`, the inhibition is -0.874% (inactive). Regarding `COc1ccc(C2CC(c3cccs3)=NN2c2ccccc2)cc1` (stereo not drawn), the inhibition is -18.7% (inactive). For `CCCNC(=S)NC1CC2CCCC(C1)N2CC(C)C` (stereo not drawn) the value was -7.92% (inactive); for `O=C(OCc1ccccc1F)c1ccc2c(c1)OCCO2`, 95.5% (active); for `CC/C(=N\NC(=O)c1ccccc1Cl)c1ccc(Br)s1`, 3.9% (inactive).

With `CCCCCCCCCOC1OC(CO)C(O)C(O)C1NC(C)=O` (stereo not drawn), the inhibition is -4.5% (inactive).

On to `CCOc1ccc(-n2c(SCC(N)=O)nnc2-c2ccco2)cc1`, for which the inhibition was -12.9% (inactive). Regarding `CCOC(=O)c1sc(NC(=O)C2CSC3(C)CCC(=O)N23)nc1C` (stereo not drawn), the inhibition is -17.8% (inactive). For `O=C(/C=C/c1ccco1)Nc1ccc(Oc2ccccc2)cc1` the value was 80.1% (active); for `Cc1ccc(/C=N/NC(=S)NC2CCCCC2)o1`, -24.3% (inactive). The same measure for `CC(=O)Nc1ccc(/C=C/C(=O)c2ccccc2)cc1`: -17% (inactive); for `COc1ccc(CCNC(=O)CSCc2ccc(Br)cc2)cc1OC`: 1.68% (inactive). For `Nc1ccccc1/C=N\N=C/c1ccccc1N` the value was 60.6% (active); for `CSCCC(NC(=O)COc1ccccc1)C(=O)Nc1ccc(C)cc1` (stereo not drawn), -14.9% (inactive). Consider `CNc1nc(SC)nc(N(C#N)CC(=O)OC)n1`, for which the inhibition was 11.5% (inactive).

Consider `C#CCOCCOCCOCCNc1nc(N2CCN(C(=O)C([C@@H](C)CC)n3cc(C(N)COC(=O)C(F)(F)F)nn3)CC2)nc(N2CCN(C(=O)[C@H](CCCCN)n3cc(C(N)CC(C)C)nn3)CC2)n1` (stereo partly drawn), for which the inhibition is -9.82% (inactive). `CC(=O)N(C1=C(Cl)C(=O)c2ccccc2C1=O)c1ccc(C(=O)O)cc1`: the inhibition was 81.4% (active). With `O=C(Nc1nnc(S(=O)(=O)N2CCCCCC2)s1)c1cccc(Br)c1`, the inhibition was 75.4% (active). On to `Cn1c(=O)c(=O)n(C)c2cc(S(=O)(=O)NCCN3CCN(c4ccccc4F)CC3)ccc21`, for which the inhibition is -19.5% (inactive). As for `C=CCC[C@H](Cc1ccc(F)cc1)C(=O)OC[C@H](C)NC(=O)[C@H](CC=C)CC(=O)N(CCO)Cc1ccccc1`, the inhibition was -7.07% (inactive).

For `O=c1c(-c2ccccc2)coc2cc(O)ccc12`, the inhibition was 60.4% (active). For `Cc1cccc(C(=O)Nc2ccc(C(=O)N/N=C/c3cccc(C)n3)cc2)c1`, the inhibition was -5% (inactive). As for `Cc1noc(C)c1COC(=O)COc1ccc(-c2ccccc2)cc1`, the inhibition was 4.53% (inactive).

For orientation: inhibition means the drop in the measured response relative to a control, in per cent.
